Results as given in PubChem BioAssay AID687001 (Broad Institute, 2013).
Potency and affinity values are given separately. Active and inactive are the calls of the source.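 Rule for the calls: active = signal-lowering compounds whose fitted half-maximal concentration is at or below twice the top tested dose in every run; inconclusive = runs disagree, flat 30 to 70% inhibition, or poor curve fit; inactive = the rest.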

What follows are compounds tested against Protein S100-A4 (Homo sapiens) (UniProt P26447) (assay: human S100A4 peptide interaction inhibition curves – biochemical, fluorescence polarization, cherry-picked hits, dose response (AID 687001)). Details: FP, S100A4/TAMRA-myosin IIA peptide binding; series mostly up to 11 µM.
Sequence of Protein S100-A4 (Homo sapiens) (P26447 whole entry, looked up): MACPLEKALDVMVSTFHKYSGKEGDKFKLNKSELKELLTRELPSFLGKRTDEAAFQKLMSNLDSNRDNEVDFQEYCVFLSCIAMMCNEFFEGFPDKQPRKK

outcome, inactive:
COc1cc(Cl)ccc1OCc1cc(C(=O)N(C)Cc2nnc(C)o2)no1
CCN(CC)C(=O)c1ccccc1NS(=O)(=O)c1cccs1
COc1ccc(/C=C(\C#N)C(=O)c2cccn2C)cc1
COc1ccc(Cl)cc1NC(=O)CN(C)C(=O)CCCc1c[nH]c2ccccc12
COc1cc(NS(=O)(=O)c2ccc(NC(=O)c3ccc([N+](=O)[O-])cc3)cc2)ncn1
CC(C)NC(=O)N(C)C[C@@H]1Oc2cc(-c3ccncc3)ccc2S(=O)(=O)N([C@H](C)CO)C[C@H]1C
CC(C)C#Cc1cnc2c(c1)C(=O)N([C@H](C)CO)C[C@H](C)[C@H](CN(C)C(=O)Nc1ccc(F)cc1)O2
C[C@@H]1CN([C@@H](C)CO)S(=O)(=O)c2ccc(-c3cccc(C#N)c3)cc2O[C@@H]1CN(C)C(=O)c1ccc(F)cc1
O=C1NC[C@H](c2ccccc2)OC(=O)[C@H](Cc2ccc(F)cc2)C/C=C\C[C@H]1CC(=O)N(CCO)Cc1ccccc1
Cc1cc(Cl)nc(-n2nc(C)cc2C)n1
CC(NC(=O)c1ccccc1F)c1nnc(SCC(=O)Nc2nnc(C3CC3)s2)n1C (centres undefined)
CCOC(=O)C1(C)CCCN1C(=O)c1ccc(C(F)(F)F)nc1C (centres undefined)
C[C@H]1CCCCO[C@H](CN(C)S(=O)(=O)c2ccc(F)cc2)[C@@H](C)CN([C@@H](C)CO)C(=O)c2cc(NS(=O)(=O)c3ccccc3)ccc2O1
Cc1noc(C)c1S(=O)(=O)N(C)C[C@H]1OCCCC[C@H](C)Oc2ccc(NS(=O)(=O)c3ccccc3)cc2C(=O)N([C@H](C)CO)C[C@@H]1C
